Assay results taken from publication PMC7819943, “Rice protein-binding microarrays: a tool to detect cis-acting elements near promoter regions in rice”.
The full ranking holds about 68,000 sequences; the median of “fluorescence intensity (a.u.)” is about 9,100, and the highest 2% start at about 16,000. The full list was thinned out, with the highest values kept by preference.

These sequences were tested against OsWRKY34 (Oryza sativa, UniProt Q0JBA9 1-250) (assay: protein-binding microarray (RPBM); PBS, 2% BSA, 51.3 ng/ul salmon testes DNA, 50 uM zinc acetate, 200 nM TF, 25 C, 1 h; high values mean tight binding). Settings: protein: recombinant; tags: N-terminal polyhistidine and DsRed monomer fusion (pET32a); label: CyDye5-dUTP incorporated in the synthesized complementary strand; 3' TTTTT single-stranded linker to array surface; dsDNA, one strand shown.
OsWRKY34, sequence (Q0JBA9 entry or part of it): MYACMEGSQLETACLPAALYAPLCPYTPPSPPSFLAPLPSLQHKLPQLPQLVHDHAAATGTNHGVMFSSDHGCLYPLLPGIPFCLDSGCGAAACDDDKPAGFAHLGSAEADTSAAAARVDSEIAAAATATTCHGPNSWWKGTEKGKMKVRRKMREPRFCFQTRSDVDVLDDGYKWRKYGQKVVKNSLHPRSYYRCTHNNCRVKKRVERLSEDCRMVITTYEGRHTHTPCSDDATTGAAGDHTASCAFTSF
In short: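 Transcription factors were each fused at the N-terminus to a polyhistidine tag plus DsRed and expressed in E. coli BL21-CodonPlus before Ni–NTA purification. Binding to a double-stranded custom Agilent array was carried out with 200 nM protein at 25 °C for 1 h in PBS, 2% BSA, salmon testes DNA and 50 µM zinc acetate. The binding signal is per-feature fluorescence intensity, in arbitrary units, on an Axon 4000B scanner.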
For “ATCTGTATCTTTGTTTATTTTTTTTATTTTTCTCCCATTTCGGAGTCACCTAGTGCAG”, the binding signal was 10600 fluorescence intensity (a.u.).
“CACACCATTTCCTTTTTCTTTAGAAAATATCACACTATCACGGAGTCACCTAGTGCAG” was tested, and the binding signal was 9060 fluorescence intensity (a.u.).
With “TTTTTTTCTCTTTCTTTTTTCTTTTCTTCGTTTTCTTTCACGGAGTCACCTAGTGCAG” the binding signal was 9230 fluorescence intensity (a.u.).
In the case of “CGTTGACTTTTTTAAAAGTGTTTGACTGTTCGTCTTTTTTCGGAGTCACCTAGTGCAG”, the binding signal is reported as 30500 fluorescence intensity (a.u.).
With “CACCACCGTGCACTTCACAATTCACACTACTCCTTCAGATCGGAGTCACCTAGTGCAG” the binding signal was 8340 fluorescence intensity (a.u.).
With “CTTCTGCTCTCTAGCTAGCCTTCTTCCTATTGGAAGCTTCCGGAGTCACCTAGTGCAG” the binding signal was 9230 fluorescence intensity (a.u.).
In the case of “CCATCGCCATTGACACGGACACCTTACCTGTCACAAAGAACGGAGTCACCTAGTGCAG”, the binding signal is reported as 8160 fluorescence intensity (a.u.).
With “TTTTGGTACGTTATTAGTGTGTGTATCAGTTTTTAAGTTCCGGAGTCACCTAGTGCAG” the binding signal was 9430 fluorescence intensity (a.u.).
In the case of “TGTGCCGCTCCGTCGTGCTCTTCGTCGCGCCACTCATCCTCGGAGTCACCTAGTGCAG”, the binding signal is reported as 9080 fluorescence intensity (a.u.).
In the case of “GCTGCCTATTCCATACAAATTTCGTAGGTTCATTTCCAACCGGAGTCACCTAGTGCAG”, the binding signal is reported as 10000 fluorescence intensity (a.u.).
For “CCGCGGGCTTGGCTTGGCTGGCACCCTCTCCTTCTCGTCTCGGAGTCACCTAGTGCAG”, the binding signal was 10300 fluorescence intensity (a.u.).
With “AATCTAACATGGATTTGCGCACACACTTGTCGTAACGTACCGGAGTCACCTAGTGCAG” the binding signal was 9480 fluorescence intensity (a.u.).
“AAATTTGTATAGACGTTTGCTTTTAACTTAGTCCTAAATTCGGAGTCACCTAGTGCAG” was tested, and the binding signal was 9130 fluorescence intensity (a.u.).
In the case of “AACCATCATGACCGGCTACCACTAAGCTGCGCCTGTCTACCGGAGTCACCTAGTGCAG”, the binding signal is reported as 8700 fluorescence intensity (a.u.).
For “GCTCTAACACACCTTCATCATGCATGCATATGTGCTATTTCGGAGTCACCTAGTGCAG”, the binding signal was 8080 fluorescence intensity (a.u.).
For “AATTATTTTCATTTGCTAAGTTACTATTTCGCATTTTTTTCGGAGTCACCTAGTGCAG”, the binding signal was 8650 fluorescence intensity (a.u.).
“CTAGCTTTGAGGTGGAGGTGGTGGTGGAGGAGGAGGAGGACGGAGTCACCTAGTGCAG” was tested, and the binding signal was 12600 fluorescence intensity (a.u.).
In the case of “GTGATGTTCATGCGACAATGTGTTTCTTCCTGGACATATTCGGAGTCACCTAGTGCAG”, the binding signal is reported as 8050 fluorescence intensity (a.u.).
“ACTGGCTTTGCTATGATCTTTTGCTATCGCCCAACCGTTACGGAGTCACCTAGTGCAG” was tested, and the binding signal was 8690 fluorescence intensity (a.u.).
For “CCTCACATCTTCTTCTTCATCTCCCTGTCTCTGTCTCTGTCGGAGTCACCTAGTGCAG”, the binding signal was 13500 fluorescence intensity (a.u.).
In the case of “GATTGTAGTTTGTATATGCTGCCCATTTCTGTTGTTCTTTCGGAGTCACCTAGTGCAG”, the binding signal is reported as 18900 fluorescence intensity (a.u.).
In the case of “TGCGGGGCGCAAGGCGCGCGGTAGGGGAGGGGTTAGCGCTCGGAGTCACCTAGTGCAG”, the binding signal is reported as 8190 fluorescence intensity (a.u.).
In the case of “CCGCACCTCTCTCTACACGCACGCGTCTCTCCCATCTCCCCGGAGTCACCTAGTGCAG”, the binding signal is reported as 9030 fluorescence intensity (a.u.).
With “TATCTTTTTCTTTTTGGAGGTTTCGTTTTCTCTTGGTCAACGGAGTCACCTAGTGCAG” the binding signal was 10400 fluorescence intensity (a.u.).
“CGTTATTCCGCTGTTGTTTTTTTTTTCTTTTGTAAGTATGCGGAGTCACCTAGTGCAG” was tested, and the binding signal was 17500 fluorescence intensity (a.u.).
With “ATAATAATATTTTTCACCTATGCCATACTTCTTTTGTCAACGGAGTCACCTAGTGCAG” the binding signal was 8040 fluorescence intensity (a.u.).
With “TCCGCTTCTGCTATCTCTCGTCACTCTTCAGTCTTCACCTCGGAGTCACCTAGTGCAG” the binding signal was 8050 fluorescence intensity (a.u.).
With “GAGGGAGGGAGGGAGGGAGACCGCGAGTGTGAGTGACTGCCGGAGTCACCTAGTGCAG” the binding signal was 10200 fluorescence intensity (a.u.).
“CAGTTTCATCCCTAGGTGGTGGTGGCGGTGCGTGGAGTGACGGAGTCACCTAGTGCAG” was tested, and the binding signal was 16600 fluorescence intensity (a.u.).
In the case of “AAACTTGAAGAAATTTGACTTTAGCTAAAGTCAAAACATCCGGAGTCACCTAGTGCAG”, the binding signal is reported as 10600 fluorescence intensity (a.u.).
In the case of “CAGCCACCTCTCCATCTTCTGTCCGTTCACCTCTCCGTAACGGAGTCACCTAGTGCAG”, the binding signal is reported as 12600 fluorescence intensity (a.u.).
For “GTGGGTGTTTGCGAGCTTTTGTTCGTATGCTTTTTTACTTCGGAGTCACCTAGTGCAG”, the binding signal was 9960 fluorescence intensity (a.u.).
With “ATTTTGACTTTTTGGTTGCGCTATTTGATTACTCGTCTTACGGAGTCACCTAGTGCAG” the binding signal was 19400 fluorescence intensity (a.u.).
In the case of “CGCTTTCCTCTGTTTCTCCGCCGCGCTCGTTCGTCGTCTCCGGAGTCACCTAGTGCAG”, the binding signal is reported as 21400 fluorescence intensity (a.u.).
“TCTTCTTCCATGGTCTTTTCTAGATAAGGCTCTCTAATGTCGGAGTCACCTAGTGCAG” was tested, and the binding signal was 8620 fluorescence intensity (a.u.).
With “AGGGGCGGAACTGGGTAGGCAGGGTGGGTTATATTTGAGCCGGAGTCACCTAGTGCAG” the binding signal was 10500 fluorescence intensity (a.u.).
“GAGTAGAGGTGGGAGGAAGCGGTGGTGTGGTGGGGTGGGGCGGAGTCACCTAGTGCAG” was tested, and the binding signal was 22100 fluorescence intensity (a.u.).
“GATTTTTAGTGAATATAATGAAATTTCATAGGGGAGGGGCCGGAGTCACCTAGTGCAG” was tested, and the binding signal was 8930 fluorescence intensity (a.u.).
With “ATTTTCAAAATATTTGACACTGTTGACTTTTTAGTACATACGGAGTCACCTAGTGCAG” the binding signal was 9840 fluorescence intensity (a.u.).
“TCTGCCTTGAAGTGGTACCGTGGGTGGGAGGGTAGTTATGCGGAGTCACCTAGTGCAG” was tested, and the binding signal was 11500 fluorescence intensity (a.u.).
In the case of “ATGCGGCGGTGGCGGGAGGGAGGGACAGGGTTGGTGAAGTCGGAGTCACCTAGTGCAG”, the binding signal is reported as 17400 fluorescence intensity (a.u.).
“AGTGAACTTGGTTCTGTGGTTGCATGTATTTGGTGGAGGGCGGAGTCACCTAGTGCAG” was tested, and the binding signal was 9170 fluorescence intensity (a.u.).
“TACTATTTTTTCTCGTATTCATTATTTTGTGCATTATTTTCGGAGTCACCTAGTGCAG” was tested, and the binding signal was 17200 fluorescence intensity (a.u.).
With “GGTTTTCATGGTGCTGTGGATGTTCACTAGCTTTGGAGGGCGGAGTCACCTAGTGCAG” the binding signal was 10900 fluorescence intensity (a.u.).
“CCTCGCCGTCGCCGGTCCTCGTCTCCTCCTCTATCTATATCGGAGTCACCTAGTGCAG” was tested, and the binding signal was 8600 fluorescence intensity (a.u.).
With “AAATACAACTTTGACTTTTTGTTTCTTTAAAAATATTTATCGGAGTCACCTAGTGCAG” the binding signal was 9920 fluorescence intensity (a.u.).
In the case of “GTTTATTGTATTTGGAGTAAGTGATTGTAACTTTTTTTTACGGAGTCACCTAGTGCAG”, the binding signal is reported as 9200 fluorescence intensity (a.u.).
For “CGTTGACTTTTTCTTACATGTTTGACCATTCGTCTTATTTCGGAGTCACCTAGTGCAG”, the binding signal was 35300 fluorescence intensity (a.u.).
With “TTGACACCGTTAACTTTTTAGCATATGTTTGACCGTTCATCGGAGTCACCTAGTGCAG” the binding signal was 9610 fluorescence intensity (a.u.).
With “CAAAGGTTCTAATGTTTGACCTCATTCTTATCTAAAACGACGGAGTCACCTAGTGCAG” the binding signal was 9440 fluorescence intensity (a.u.).
For “CGTTGAGTTGGTTTAGGGGTGGACTGATTTGCCTTTGCCCCGGAGTCACCTAGTGCAG”, the binding signal was 12900 fluorescence intensity (a.u.).
In the case of “GTAGTGCTGATGTTGTACTGTGTTTTTTTACCCGTTTTATCGGAGTCACCTAGTGCAG”, the binding signal is reported as 11500 fluorescence intensity (a.u.).
“GGTGGAGGCGGGCGCGGTGGAGGCGGGGAGGAAGGGGAGCCGGAGTCACCTAGTGCAG” was tested, and the binding signal was 15100 fluorescence intensity (a.u.).
With “AATACTTGCGAGCTCCGATCTCTTCTTCTTCTTCGTGAGCCGGAGTCACCTAGTGCAG” the binding signal was 8180 fluorescence intensity (a.u.).
